The entries come from a sample that favours hits as a whole.
TTR transcr act = TTR transcription activators in neuroblastoma reporter cells, primary screen, cell-based, luminescence, SH-SY5Y, TTR promoter Gaussia luciferase | activation, % at 16.7 µM | hit rate 1.3% among 92,000 | 100% = recombinant luciferase protein wells;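 active = activation above the mean of all tested compounds plus 3 SD, cut at about 9.5% in these data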;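 also: cells exposed to compounds for one day before reading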
HuH7 TTR inh = TTR promoter reporter inhibitors in hepatoma cells, counter-screen for TTR transcription activator project, cell-based, luminescence, HuH7 hepatoma. AID 1117279, 2014. shares compounds with TTR transcr act. HuH7 TTR promoter-Gaussia luciferase reporter. inhibition, % at 16.7 µM. hit rate 4% among 1,100;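 active = average inhibition above the solvent-only control wells' mean plus 3 SD, cut at about 15% in these data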;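 also: inhibitors lower well luminescence so higher value means more inhibition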
TTR up confirm = TTR transcription activators, retest, confirmation, cell-based, luminescence, SH-SY5Y, triplicate | shares compounds with TTR transcr act | SHSY5Y TTR promoter Gaussia luciferase; 100% = purified Lucia enzyme wells, no cells | activation, % at 16.7 µM | 1,100 tested, under 10 active | AID 1117280, 2014;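 active = mean activation above a set limit taken from the earlier primary screen, cut at about 11% in these data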
A number is an active result; n = inactive.

SMILES	TTR transcr act	others
CCOC(=O)C1=CCN(S(=O)(=O)c2cccc(Cl)c2)C1c1ccc(Br)cc1 (centres undefined)	n
CCCCNC(=O)Nc1c(C(=O)OCC)[nH]c2ccccc12	n
CN(C)S(=O)(=O)c1cccc(NC(=O)COC(=O)c2cn(-c3ccccc3)nc2-c2ccccc2)c1	15.3	HuH7 TTR inh=n;TTR up confirm=n
CCc1c(C)n([O-])c2c([n+]1=O)CCC2	11.8	HuH7 TTR inh=n;TTR up confirm=n
CCCOc1cccc(C2/C(=C(/O)c3ccc(OC)cc3)C(=O)C(=O)N2CCN(C)C)c1 (centres undefined)	n
CCOC(=O)C1=CN(Cc2cccc(-c3ccc4c(c3)OCO4)c2)S(=O)(=O)N(C)C1C (centres undefined)	n
CCC(C)NCCCCOc1ccc(Br)cc1 (centres undefined)	10	HuH7 TTR inh=n;TTR up confirm=n
CCN(CC)CCNc1c(C)cc(CO)c(Cl)c1C	n
CCOc1cc(CNC2CCCC2)ccc1OCc1ccccc1Cl	n
O=C(Nc1ccc(F)cc1F)c1cc2nc3c(c(C(F)(F)F)n2n1)CCCC3	n
CC(C)C[C@H](NC1(C(=O)NC2CCCCC2)CCOCC1)C(=O)NCC(c1ccccc1)c1ccccc1	n
CSCC[C@@H](CO)NC(=O)[C@H]1O[C@@H](n2ccc(=O)[nH]c2=O)[C@H](O)[C@@H]1O	n
Cc1ccc(-n2c(CNc3cccc(Cl)c3)n[nH]c2=S)cc1	n
C/C(=N\Nc1ncc(Br)cn1)c1cccc([N+](=O)[O-])c1	13.5	HuH7 TTR inh=20.5;TTR up confirm=n
CNS(=O)(=O)c1cc(Br)ccc1S(=O)c1ccccc1C(=O)O (centres undefined)	n
COc1cc2c(cc1NC(=O)Nc1cccc(C)c1)oc1ccccc12	n
CCOc1ccccc1N1CCN(C(=S)NC(=O)C23CC4CC(CC(C4)C2)C3)CC1	9.7	HuH7 TTR inh=n;TTR up confirm=n
CC(=O)Nc1ccc(/C=C/COC(C)=O)cc1C	n
O=C(Cc1ccc(F)cc1)N1CCC(CC2CC(c3cccc(Br)c3)=NO2)(C(=O)NCC2CCCCC2)CC1 (centres undefined)	n
COC(=O)[C@]12C[C@H](CC(=O)NCc3ccc(OC)c(OC)c3)C(=O)N(Cc3ccco3)C1=C[C@H](C1CCCC1)O[C@@H]2C	n
COc1ccc(NC(=O)c2sccc2C)c([N+](=O)[O-])c1	n
O=C(NCc1ccc(F)c(F)c1)C1CCC(=O)N(CCc2ccccc2)C1 (centres undefined)	n
COc1ccc(OC)c(CN2C(=O)CCCC2(C)c2nnnn2C2CCCC2)c1 (centres undefined)	n
COc1ccc(CNC(=O)C2(CC3CC(c4ccccc4)=NO3)CCN(C(=O)CCCCCBr)CC2)cc1 (centres undefined)	n
Cc1cc(C)cc(NC(=S)N2CCN(c3ccc(F)cc3)CC2)c1	n
SMILES	TTR transcr act	others
O=C(c1ccoc1)N1CCCC(N2CCN(c3cccc(C(F)(F)F)c3)CC2)C1 (centres undefined)	n
COc1ccccc1CC(NC(C)=O)C(=O)NC1CCN(C(=O)Nc2ccc(F)cc2)CC1 (centres undefined)	n
CSc1ccc(SC2CN(Cc3ccc(C)cc3)S(=O)(=O)C2)cc1 (centres undefined)	n
CCN(CC(=O)Nc1ccc(NC(C)=O)cc1)C(=O)c1c(-c2c(F)cccc2Cl)noc1C	17	HuH7 TTR inh=n;TTR up confirm=n
CC(C)C(NCC(=O)Nc1ccccc1C(=O)NC1CC1)c1ccccc1 (centres undefined)	n
O=C(O)c1cc([N+](=O)[O-])cc2ccccc12	15	HuH7 TTR inh=n;TTR up confirm=n
Cc1cc(C)c(NC(=O)COC(=O)C2CCCO2)c(C)c1 (centres undefined)	n
COc1ccc(N(C)C(=O)C2CCCN2S(=O)(=O)c2cccc3nsnc23)cc1 (centres undefined)	n
C=CCn1c(C)cc(C(=O)CSc2nc(N)cc(N)n2)c1C	n
O=C(Nc1ccc(Cl)cc1)NN1CC(=O)N(c2cccc(C(F)(F)F)c2)CC1=O	n
CC(NC(=O)COC(=O)c1cc(S(=O)(=O)N2CCOCC2)ccc1F)c1ccccc1 (centres undefined)	n
O=C(CCN1CCOCC1)c1ccc(N2CCCCC2)cc1	10.0	HuH7 TTR inh=n;TTR up confirm=n
CCOC(=O)C1CCN(C(=O)CN(c2ccc3c(c2)OCO3)S(C)(=O)=O)CC1	17.6	HuH7 TTR inh=n;TTR up confirm=n
Cn1nnnc1Sc1ncnc2scc(-c3cnc(N)nc3)c12	n
C[C@H](NS(=O)(=O)c1ccccc1)C(=O)N1CCN(C(c2ccccc2)c2ccccc2)CC1	n
COc1cc(/C=N/NC(=O)COc2c(C)cc([N+](=O)[O-])cc2C)ccc1OC(=O)c1ccccc1Br	15	HuH7 TTR inh=n;TTR up confirm=n
CC(C)CCN1NC2(CCCC(C)C2)NC1=S (centres undefined)	13	HuH7 TTR inh=n;TTR up confirm=n
CCOc1ccccc1NC(=O)Cn1cnc2c(cnn2-c2ccc(C)c(C)c2)c1=O	10.9	HuH7 TTR inh=n;TTR up confirm=n
Cc1cc(C)n(CC(O)COc2cccc(OCC(O)Cn3nc(C)cc3C)c2)n1 (centres undefined)	n
COc1ccccc1NC(=O)c1cc(-c2ccc(OC)c(OC)c2)nc2ccccc12	n
CCC(=O)N(c1nnc(SCC(=O)NN2C(=O)NC3(CCC(C)CC3)C2=O)s1)C1CC1 (centres undefined)	n
CC(=O)NC1(C(F)(F)F)C(=O)N(Cc2ccccc2)C2=C1C(=O)CC(C)(C)C2 (centres undefined)	n
COC(=O)[C@]12C[C@H](CC(=O)NCCC(C)C)C(=O)N(Cc3ccccc3)C1=C[C@H](COCc1ccccc1)O[C@@H]2C	n
C/C(=N\NC(=O)C(N)=O)c1cccc([N+](=O)[O-])c1	n
CCOc1ccc(Oc2nc(NCC(C)C)nc(OC)n2)nn1	n
SMILES	TTR transcr act	others
CN(C)S(=O)(=O)c1cccc(NC(=O)COC(=O)CCOc2ccccc2)c1	n
CC1(C)COC(c2ccccc2Cl)OC1	n
Cc1nc(C)c(-c2ccc(SCc3ccccc3C)nn2)s1	16	HuH7 TTR inh=n;TTR up confirm=n
CC(=O)NC1(c2ccccc2)CCN(C(=O)N2CCOCC2)CC1	n
CCC(C)Sc1ccc([C@@H]2[C@@H]3C(=O)N(CC)C(=O)[C@@H]3[C@]3(C(=O)OC)CCCCN23)cc1 (some centres undefined)	n
O=C(Cn1nc(-c2ccccc2)c2ccccc21)Oc1ccccc1	n
O=C(Cc1ccccc1)Nc1cccc(-c2nnc(-c3ccco3)o2)c1	n
CCOc1ccc(NC(=O)CN2CCN(CC(=O)Nc3ccc(C(=O)OC)cc3)CC2)cc1	n
CC1CC(C)CN(S(=O)(=O)c2cccc3nsnc23)C1 (centres undefined)	n
COc1ccc(/C=C/C2=Nc3ccccc3NC(C)(C)C2)cc1OC	n
CCC(=O)Oc1ccc(C(=O)Nc2c[nH]c(=O)[nH]c2=O)cc1	n
Cn1c(SCCN2CCCCC2)nnc1-c1ccccc1Br	14	HuH7 TTR inh=n;TTR up confirm=n
Cc1ccc(N2C(=O)/C(=C/c3ccco3)SC2=S)cc1	n
CCCCn1c2c(cc(C(=O)OC)c1=O)C(=O)CCC2	23.5	HuH7 TTR inh=n;TTR up confirm=n
Cc1ccc(S(=O)(=O)N(C)C[C@@H]2OCc3cnnn3CCCC(=O)N([C@@H](C)CO)C[C@@H]2C)cc1	n
CCCCn1nnnc1C(c1cc2ccccc2o1)N1CCN(CCN(C)C)CC1 (centres undefined)	n
O=C(OCC(=O)N1CCN(c2ccccc2)CC1)c1ccc(O)cc1O	15.5	HuH7 TTR inh=n;TTR up confirm=n
O=C(Nc1ccc2c(c1)OCCO2)C(C1CC1)N1CCN(c2ccc(C(F)(F)F)cn2)CC1 (centres undefined)	n
O=C1/C(=C/c2ccccc2)SC(=S)N1N1C(=O)C2CC2C1=O (centres undefined)	n
O=C(Nc1ccc2c(c1)OCO2)OC1CC2CC1[C@H]1CCCCN1[C@H]2Cc1ccccc1 (some centres undefined)	n
COc1cccc(OC)c1NC(=O)OCCN1CCCC12CCC(c1ccccc1)CC2 (centres undefined)	n
O=C(/C=C\N1CCOCC1)c1ccc(Br)cc1	12	HuH7 TTR inh=n;TTR up confirm=n
CCOc1ccc(OCCCCNC(C)(C)C)cc1	n
Cc1ccc(-c2c3c(nc4sc(C(N)=O)c(N)c24)CCCC3)o1	n
